# Data from PubChem BioAssay AID2110 (National Center for Advancing Translational Sciences (NCATS), 2009).
# “And” between values parts separate entries of the source, which are not always exact repeats. Equal values may be shown once. Records with an inconclusive call do not appear. A number with no mark means an inactive call. The source made the active and inactive calls. Calls follow the shape of the dose curve; as a rule, active = well fitted curve in either direction with a large enough effect; inconclusive = small, poorly fitted or top-dose-only effect; inactive = no such curve, though single readings can be large or run the other way.
# Molecular target: Lysosomal alpha-glucosidase (Homo sapiens) (UniProt P10253)
# Experiment: Confirmation of Inhibitors and Activators of Purified Human alpha-Glucosidase Using an Alternate Red Fluorescent Susbtrate
# Settings: purified enzyme, red fluorogenic substrate; series mostly up to 63.4 µM; activity change, negative = inhibition: at the top concentration
# Procedure, shortened: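 Concentration series tested against 4 nM purified human enzyme, pH 5.0 citrate buffer with Tween-20; 400 uM resorufin glycoside substrate, 20 min room temperature, NaOH/glycine stop. Fluorescence normalized to no-enzyme and full-activity controls; Hill-equation AC50.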
Compound,"activity change, negative = inhibition",Potency
O=S(=O)(c1ccc(Cl)cc1)N1CCN(c2nc(-c3cccs3)nc3ccccc23)CC1,-7.19%,–
CCCN1CNc2c(c(=O)[nH]c(=S)n2CCC)C1,-4.77%,–
Cc1ccc(S(=O)(=O)N2CCN(C(=O)N(c3ccccc3)c3ccccc3)CC2)cc1,-78.6% [at 130 µM],–
CCCN1CNc2c(c(=O)[nH]c(=S)n2CCc2cc(OC)ccc2OC)C1,–,6.31 µM (active)
CC(=O)c1ccc(N2CCN(C(=O)c3ccc4c(c3)CC(=O)N4)CC2)cc1,-10.5%,–
CC(=O)c1ccc(N2CCN(S(=O)(=O)c3ccc4c(c3)n(C)c(=O)n4C)CC2)cc1,-9.43%,–
CCCN1CNc2c(c(=O)[nH]c(=S)n2CCc2ccc(Cl)cc2Cl)C1,–,1.26 µM (active)
CCCN1CNc2c(c(=O)[nH]c(=S)n2CCc2ccsc2)C1,–,25.1 µM (active)
CCCN1CNc2c(c(=O)[nH]c(=S)n2CCc2cccc(OC)c2)C1,–,2.51 µM (active)
c1csc(-c2nc(NCC3CCCO3)c3ccccc3n2)c1 (stereo not given),-0.393% [at 32.7 µM],–
CC(=O)c1ccc(N2CCN(S(=O)(=O)c3cc4c(cc3Cl)NC(=O)C4)CC2)cc1,–,1.63 µM [inhibitor] (active) and 5.17 µM [inhibitor] (active)
CCCN1CNc2c(c(=O)[nH]c(=S)n2CCc2ccc3c(c2)OCCO3)C1,–,1.12 µM (active)
O=C1Cc2cc(S(=O)(=O)N3CCN(c4ccc(CO)cc4)CC3)ccc2N1,–,13 µM [inhibitor] (active)
CCCN1CNc2c(c(=O)[nH]c(=S)n2CCc2ccc(C)cc2)C1,–,11.2 µM (active)
COc1ccc(CCn2c(=S)[nH]c(=O)c3c(C)cc(C)nc32)cc1OC,7.14%,–
CC(=O)c1ccc(N2CCN(S(=O)(=O)c3ccc4c(c3)oc(=O)n4C)CC2)cc1,-15.5%,–
Cc1ccc(N2CCN(S(=O)(=O)c3ccc4c(c3)CC(=O)N4)CC2)cc1,-18.6% [at 130 µM],–
CC(=O)N1CCN(S(=O)(=O)c2ccc3c(c2)CC(=O)N3)CC1,–,14.9 µM [inhibitor] (active)
COc1ccc(CCn2c3c(c(=O)[nH]c2=S)CN(CC(C)C)CN3)cc1OC,–,0.631 µM (active)
CCCN1CNc2c(c(=O)[nH]c(=S)n2CCc2ccccc2C)C1,–,8.91 µM (active)
CCCN1CNc2c(c(=O)[nH]c(=S)n2CCc2cccc(C)c2)C1,–,7.08 µM (active)
Nc1nc(N)c2nc(-c3ccccc3)c(N)nc2n1,0.18%,–
CC(=O)c1ccc(N2CCN(S(=O)(=O)c3ccc4c(c3)OCC(=O)N4)CC2)cc1,-13.8%,–
CCCCN1C[C@H](O)[C@@H](O)[C@H](O)[C@H]1CO,-96.3%,–
Clc1ncc(C#Cc2ccccc2)c2ncncc12,3.52%,–
